Hit rate of the full screen: of about 59,000 compounds, about 6,500 (11%) were called active. Inconclusive results (about 15%) are left out. No stated cut-off is given here; in the data, active means max dye-equivalent concentration above about 10 nM; inconclusive means mostly about 1.1 nM to 9.6 nM; inactive means weaker than that. The full list was thinned out, with actives kept by preference.

The experiment can be described thus: qHTS Assay for Spectroscopic Profiling in A350 Spectral Region. The note with it: Compound autofluorescence, 340/450 nm, Alexa 350 dye-equivalents; active compounds read high.
For the compound `Cn1c(SCC(=O)c2cccs2)nnc1-c1ccco1`, the max dye-equivalent concentration result was “inactive”.

Take `C=CCn1c(COc2cccc3cccnc23)nnc1SCC(=O)OC`: the max dye-equivalent concentration entry is “inactive”.

Consider `CCOc1ccc(C(C)C)cc1S(=O)(=O)n1nc(C)cc1C`, for which the max dye-equivalent concentration entry was “inactive”.

As for `CN(C)C(=O)/N=N\C(=O)N(C)C`, the max dye-equivalent concentration result was “inactive”.

As to `COCCn1c(CN2CCC(Cc3ccccc3)CC2)nc2c1c(=O)n(C)c(=O)n2C`, the max dye-equivalent concentration entry is “inactive”.

Turning to `N#C/C=C1\Sc2ccccc2C(=O)N1CC(=O)N1CCN(S(=O)(=O)c2ccccc2)CC1`, the max dye-equivalent concentration was 15 nM (active).

Regarding `CCCCN(CC)CCCNC(=O)CS(=O)(=O)Cc1nc(-c2cccc(OC)c2)oc1C`, the max dye-equivalent concentration entry was “inactive”.

`Cc1ccccc1NC(=O)CNc1ccccc1N1CCCCC1`: the max dye-equivalent concentration result is “inactive”.

For `CCC1SC2=NCCN2C1(O)c1ccc(Cl)cc1` (centres undefined), the max dye-equivalent concentration result is “inactive”.

Take `COc1ccc(-n2c(SCC(=O)NCc3cccs3)nnc2-c2ccoc2C)cc1`: the max dye-equivalent concentration is 27 nM (active).

As for `CC(c1ccccc1)n1c(NCCCn2ccnc2)nc2c1c(=O)[nH]c(=O)n2C` (centres undefined), the max dye-equivalent concentration entry is “inactive”.

In the case of `CCOC(=O)N1CCC(NC(=O)CCc2cn(C)c3ccccc23)CC1`, the max dye-equivalent concentration is 470 nM (active).

For `Cc1ccnc(NC(=O)c2ccc(NC(=O)c3ccco3)cc2)c1`, the max dye-equivalent concentration result was “inactive”.

On to `O=C(Nc1c(Cl)cccc1Cl)C1CCC1`, for which the max dye-equivalent concentration result is “inactive”.

With `COc1ccc(/C(O)=C2/C(=O)C(=O)N(CCCN(C)C)C2c2ccccc2)cc1OC` (centres undefined), the max dye-equivalent concentration entry was “inactive”.

As for `COc1ccc(CC(=O)Nc2nc3n(n2)C(c2ccccc2)CC(=O)N3)cc1OC` (centres undefined), the max dye-equivalent concentration entry was “inactive”.

With `CC(C)OC(=O)C(C#N)c1nc2ccccc2nc1N1CCN(Cc2ccccc2)CC1` (centres undefined), the max dye-equivalent concentration result is “inactive”.

As for `COc1ccc(C(=O)NCc2cn3ccccc3n2)cc1`, the max dye-equivalent concentration result is “inactive”.

In the case of `C[C@@H]1CC[C@H]2[C@H](C)[C@H]3[C@H](C[C@H]4[C@@H]5CC=C6C[C@@H](O)CC[C@@]6(C)[C@@H]5C[C@@H](O)[C@]34C)N2C1`, the max dye-equivalent concentration entry is “inactive”.

As for `CCCN(CCC)CCNC(=O)c1cc2c(C)nc3ccccc3c2o1`, the max dye-equivalent concentration was 18 nM (active).

`CCn1c(Cc2ccccc2)nnc1SCC(=O)Nc1ccccc1`: the max dye-equivalent concentration result was “inactive”.

Take `COc1ccc(N2C(=O)CC(N3CCC(C(N)=O)CC3)C2=O)cc1` (centres undefined): the max dye-equivalent concentration result was “inactive”.

On to `O=C(c1ccc2c(c1)C(=O)N(c1ccc(Cl)cc1)C2=O)N1CCN(c2ccccn2)CC1`, for which the max dye-equivalent concentration result was “inactive”.

Regarding `COc1cc(NC(=O)N2CCOCC2)cc(OC)c1`, the max dye-equivalent concentration entry was “inactive”.

Turning to `Cn1c(C(=O)NCCN2CCc3ccccc3C2)cc2c(=O)[nH]c3ccccc3c21`, the max dye-equivalent concentration result is “inactive”.

For the compound `COc1ccc(N2CCN(C(c3cc4ccc(C)cc4[nH]c3=O)c3nnnn3C3CCCC3)CC2)cc1` (centres undefined), the max dye-equivalent concentration result was “inactive”.

For the compound `COc1ccc(OCc2cccc(C(=O)N3CCCC3)c2)cc1`, the max dye-equivalent concentration was 18 nM (active).

On to `OC(COc1cccc2ccccc12)CN1CCN(c2ccccn2)CC1` (centres undefined), for which the max dye-equivalent concentration entry is “inactive”.

Turning to `CCCc1nc2c3cnn(-c4cccc(Cl)c4)c3ncn2n1`, the max dye-equivalent concentration entry was “inactive”.

`CCN(Cc1ccncc1)C(=O)[C@@H](CO)c1ccccc1`: the max dye-equivalent concentration entry was “inactive”.

As for `COc1ccc(CNc2ncncc2-c2ccccc2OC)c(OC)c1`, the max dye-equivalent concentration entry is “inactive”.

`CCn1c(SCC(=O)Nc2ccc3c(c2)OCCO3)nc2c(c1=O)SC(C)C2` (centres undefined): the max dye-equivalent concentration result is “inactive”.

In the case of `CNc1cc(-c2c(C)noc2C)ncn1`, the max dye-equivalent concentration entry is “inactive”.

As to `CSCCC(NC(N)=O)C(=O)N(C)CC(=O)Nc1ccc(C)cc1` (centres undefined), the max dye-equivalent concentration entry is “inactive”.

Regarding `CCCCn1c(SCC(=O)NCC2CCCO2)nc2ccc(N3CCOCC3)cc2c1=O` (centres undefined), the max dye-equivalent concentration is 71 nM (active).

In the case of `O=C(CSc1nnc(-c2ccccn2)n1-c1ccccc1)Nc1ccc2c(c1)OCO2`, the max dye-equivalent concentration entry is “inactive”.

With `CC(NCCO)C(=O)C12CC3CC(CC(C3)C1)C2` (centres undefined), the max dye-equivalent concentration is 43 nM (active).

Turning to `CC1=C(C(=O)OC2CCCCC2)C(c2cccnc2)n2ncnc2N1` (centres undefined), the max dye-equivalent concentration entry is “inactive”.

For `O=C(NCc1ccc2c(c1)OCO2)c1ccc2c(c1)C(=O)N(CC1CCCO1)C2=O` (centres undefined), the max dye-equivalent concentration result is “inactive”.

With `Cc1cccc(CNc2ccnc(-c3cccnc3)n2)c1`, the max dye-equivalent concentration result was “inactive”.

Take `O=c1cnc2cnc(Nc3ccccc3)nc2n1Cc1ccc(F)cc1`: the max dye-equivalent concentration entry is “inactive”.

Take `O=C(CSc1nc(-c2ccco2)cc(C(F)(F)F)n1)N1CCc2ccccc2C1`: the max dye-equivalent concentration entry was “inactive”.

As for `CC(C)Cc1nc(N2CCOCC2)c(C#N)c2c1CCC2`, the max dye-equivalent concentration was 62 nM (active).

Consider `Cc1[nH]c2ccccc2c1C(=O)CSCC(=O)O`, for which the max dye-equivalent concentration entry was “inactive”.

As to `CN(C(=O)COc1ccccc1)c1nnc(-c2ccncc2)s1`, the max dye-equivalent concentration entry was “inactive”.

Consider `CC1CCCN(c2ccc(C(=O)NCCc3ccccc3)cn2)C1` (centres undefined), for which the max dye-equivalent concentration result was “inactive”.

On to `Cc1ccccc1OCCC(=O)Nc1c(C)n(C)n(-c2ccccc2)c1=O`, for which the max dye-equivalent concentration entry is “inactive”.

In the case of `COc1ccc(NC(=O)N2CC3(CCN(C(C)=O)CC3)C2)cc1`, the max dye-equivalent concentration result was “inactive”.

`Cc1cc(NC(=O)CCC(=O)N(c2cccc(F)c2)C(C(=O)NC2CCCC2)c2ccncc2)no1` (centres undefined): the max dye-equivalent concentration entry is “inactive”.

Turning to `CC(C)c1ccc(-c2nn[nH]n2)cc1`, the max dye-equivalent concentration result is “inactive”.

As to `CN1c2ccccc2-c2nc3ccccc3n2C1c1ccco1` (centres undefined), the max dye-equivalent concentration is 3400 nM (active).

As for `COc1ccc2c(c1OC)C(=O)OC2c1c(O)nc(SC)n(-c2ccccc2)c1=O` (centres undefined), the max dye-equivalent concentration entry was “inactive”.

Turning to `CCN(CC)C(=O)CSc1nnc(-c2cnccn2)n1-c1ccc(C)cc1`, the max dye-equivalent concentration entry is “inactive”.

Regarding `O=S(=O)(NCc1ccccn1)c1ccc(Br)s1`, the max dye-equivalent concentration result was “inactive”.

(Values after PubChem BioAssay AID590 (National Center for Advancing Translational Sciences (NCATS), 2007).)
